From ChEMBL document CHEMBL3988442, “University of Dundee, Small-Polar-MMV Screening Library” (2021)
About 13,000 (27%) of roughly 48,000 compounds showed an effect of 50% or more. Some of the results follow.

system: Wolbachia pipientis; assay: Anti-Wolbachia Cell-Based Screen; assay type: functional; set-up: scale not given: in the data most compounds retested in dose-response had high values; conditions: 5 µM

SMILES	Percent Effect
CN(C)CCN1CCO[C@H]2CN(C(=O)N(C)C)C[C@H]21.O=C(O)C(F)(F)F.O=C(O)C(F)(F)F	6.005%
COCc1nn(C)c2c1CN(Cc1cnn(C)c1)CC2.O=C(O)C(F)(F)F	-20.95%
Cc1ccc(CN2C[C@@H](c3ccccc3)[C@@]3(CCNC3=O)C2)o1	33.3%
COCCN(Cc1cnn(C)c1)c1nc(C)nc2sccc12	10.56%
Cc1oc(CNC(=O)Cc2ccccc2Cl)cc1C(=O)O	-14.11%
Cc1c(C(=O)O)nnn1-c1cccc2cccnc12	-7.776%
COCCc1noc(CN2CCCC2Cn2cc(C)cn2)n1 (configuration not stated)	0.3604%
CN(C)C(=O)CN1CCOCC2(CCN(c3ncc(F)cn3)CC2)C1.O=C(O)C(F)(F)F	94.37%
O=S(=O)(NCC1(O)CCOc2ccccc21)c1ccc(Cl)s1 (configuration not stated)	-0.7436%
O=C(N1CCCC1)N1CCn2c(nnc2C2CCCN2)C1 (configuration not stated)	124.8%
CC(C)c1nc(C2CCCN(C(=O)c3ccc4[nH]cnc4c3)C2)no1 (configuration not stated)	1.919%
Cc1cs/c(=N\C(=O)c2c3c(nc4onc(C)c24)CCC3)[nH]1	113%
CNC(=O)C(C)NC(=O)c1ccc(Oc2cccnc2)cc1 (configuration not stated)	-6.707%
CSc1ccc(-c2nc(CN3CCCC(CNC(C)=O)C3)c(C)o2)cc1 (configuration not stated)	24.94%
COc1ccc(C(=O)Nc2ccccc2-c2ccc(=O)n(C)n2)cc1	17.03%
CNc1ccnc(NCCSc2nccn2C)n1	3.348%
Cl.O=S(=O)(c1ccc(Cl)cc1)N1CCc2nc(C3CCNCC3)ncc2C1	112%
CCOCC(=O)N1Cc2nccn2CC(CN(C)C)C1 (configuration not stated)	110.3%
COCCNC(=O)CCNC(=O)c1ccc(N2CCC(C)=N2)cc1	-2.111%
Cc1ccc(-c2nc(CC(=O)NCC3CCCOC3)cs2)o1 (configuration not stated)	16.72%
O=C(CCNC(=O)c1ccoc1)Nc1cc(F)cc(F)c1	-8.538%
CC(=O)N(C)CC(=O)Nc1cnc(-n2ccnc2C)nc1	9.823%
CCN(Cc1ccncc1)C(=O)C(C)n1ccnc1C(C)C (configuration not stated)	110.2%
Cn1c2ccc(F)cc2c2ncn(CCCN(CCO)CCO)c(=O)c21	122.3%
Cc1nnsc1CN(C)C(=O)CCn1cnc2ccccc21	-11.62%
Cc1cc(C)c(C(=O)NCCNc2ncnc3ccccc23)c(=O)[nH]1	-7.4%

SMILES	Percent Effect
O=S1(=O)N=C(SCc2ccc(Cl)cc2)Nc2ccc(F)cc21	26.5%
Cc1nc(-c2ccccc2C)n(CC(=O)NC(C)C2CC2)n1 (configuration not stated)	-5.719%
CCCNC(=O)NC(=O)CN(CC(C)O)c1ccccc1 (configuration not stated)	5.048%
CS(=O)(=O)CCCN1CCSCC1c1ccc(Cl)cc1 (configuration not stated)	-3.255%
COc1cccc(CNC(=O)NC2(c3nc(C)no3)CCCCC2)c1	-3.756%
Cn1cccc1-c1cc(C(=O)N2CCCC2C(F)(F)F)[nH]n1 (configuration not stated)	19.39%
COc1ccc(OCc2cc(C(=O)N3C[C@@H](C)O[C@@H](C)C3)n[nH]2)c(Cl)c1	-0.1203%
O=C(c1cc(Br)ccc1Cl)N1CCN(Cc2ccco2)CC1	8.904%
Cc1ccc(CN2Cc3ccnn3CC(COCc3cccnc3)C2)o1 (configuration not stated)	-8.625%
CCSc1ncc(CN2C[C@H]3CC[C@@H]2CN(C2CCOCC2)C3)cn1	15.93%
CCCN(CCS(C)(=O)=O)C1CCc2ccccc2C1 (configuration not stated)	9.171%
NC1(C(=O)N2CCC(c3cc(-c4ccccc4Cl)n[nH]3)CC2)CCC1	-26.69%
Cc1ccc(CN2CCn3c(CN4CCN(C)CC4)cnc3C2C)s1.O=C(O)C(F)(F)F.O=C(O)C(F)(F)F.O=C(O)C(F)(F)F (configuration not stated)	98.84%
CC(C)(NCC(=O)NC(=O)NC1CC1)c1ccc2c(c1)OCO2	94.42%
CCC(CC)c1cc(CNC(=O)N2CCN(CC)CC2)on1	1.8%
O=C(CCc1ccc(OC(F)(F)F)cc1)N1CCCS1(=O)=O	14.48%
Cc1cccc(NC(=O)CN(C)C(=O)c2ccc(OC(C)C)nc2)n1	4.087%
N#Cc1ccc(CNCC(C(=O)N2CCOCC2)c2ccccc2)cc1 (configuration not stated)	-11.01%
NC(=O)CN(Cc1cccc(Oc2ccccc2)c1)C(=O)C1CC1	0.4693%
CCc1nc(CN2CCc3c(ncn3C3CC3)C2)cs1	49.69%
CCc1cc(N(C)Cc2nonc2C)nc(N(C)C)n1	93.32%
Cc1cc(N2CCCCCC2)n2nc(C)c(C)c2n1	-8.895%
CCS(=O)(=O)CCCN1CCSCC1c1ccc(Cl)cc1 (configuration not stated)	4.065%
O=C(O)C(F)(F)F.O=S(=O)(c1cccs1)N1Cc2nc(CN3CCCC3)oc2C1	87.16%
CC(=O)N1Cc2ccccc2CC2(CCCCN2C)C1 (configuration not stated)	130.2%
O=S1(=O)C[C@@H]2[C@H](C1)N(Cc1nc3ccccc3[nH]1)CCN2CC1CC1	0.3251%

SMILES	Percent Effect
CC(C)N(C)Cc1cn2c(n1)CN(Cc1ccsc1)CC2.O=C(O)C(F)(F)F.O=C(O)C(F)(F)F	6.195%
CCc1nc(C2CCCN2Cc2ccno2)no1 (configuration not stated)	111.3%
CC(C)Nc1nc2c(c(NC3CC3)n1)CN(C(=O)c1ccnnc1)CC2	10.08%
CN(C)[C@@H]1CCN(c2ncccn2)[C@H]1Cc1ccncc1.O=C(O)C(F)(F)F.O=C(O)C(F)(F)F	-8.933%
COC(=O)CCC(=O)Nc1ccc(Br)c(C)n1	-4.996%
CCn1c(N)nc2cc(C(=O)N3CCCOCC3)cnc21	-12.44%
O=C1CCC(C(=O)N2CCOC(Cc3cccc4ccccc34)C2)=NN1 (configuration not stated)	-9.724%
COc1ccc(CN(Cc2ccco2)Cc2[nH]cnc2C)c(OC)c1.O=C(O)CC(O)(CC(=O)O)C(=O)O	111.9%
CC(C)C(Sc1nnc(C2CC2)n1C1CC1)C(=O)NCc1cccnc1 (configuration not stated)	2.12%
O=c1[nH]c(-c2ccncc2)ncc1-c1ccnc(N2CCOCC2)n1	98.38%
O=C(NCCc1cc2nc(-c3ccncc3)ccn2n1)C1CCOCC1	126.4%
CCOc1ccc(Cl)cc1CNCCCn1ccnc1	-4.437%
Cc1ccc(CN2CCC(CNC(=O)Cn3cncn3)CC2)cc1	-4.206%
CC(=O)c1cccc(NC(=O)COc2c(C)n(C)ccc2=O)c1	5.404%
O=C(CCn1ccc(=O)[nH]c1=O)N1CCC(Oc2ncccc2Cl)CC1	8.092%
CCNC(=O)NC(=O)CN1CCC(c2c[nH]c3ccc(OC)cc23)CC1	-12.44%
COCC(O)CN(C)c1ccnc2ccc(Cl)cc12 (configuration not stated)	99.68%
CC(=O)N1CC[C@H]2C(=O)N(c3ccsc3)CCO[C@H]2C1	-22.82%
CN1CCCn2c(nc(CNS(=O)(=O)C3CC3)cc2=O)C1.O=C(O)C(F)(F)F	-4.96%
CCn1nc(C(C)C)cc1C(=O)NCC1CCCN(c2ccccn2)C1 (configuration not stated)	125%
Cc1cc(C)n(CC(C)NC(=O)c2cc(C(C)C)on2)n1 (configuration not stated)	-21.21%
CCCc1noc(CCC(=O)NC(C)c2nnc3n2CCCCC3)n1 (configuration not stated)	-7.808%
Cc1ccc(C(=O)N2CC[C@H]3[C@@H]2CCC(=O)N3c2ccccc2)cn1.O=C(O)C(F)(F)F	-18.98%
OC[C@H]1CN(Cc2c(Cl)cccc2Cl)C[C@H]1CN1CCCCC1	2.429%
Cc1cnc(C(=O)NCC2CCOc3ccccc3C2)cn1 (configuration not stated)	-13.56%
CSCC(=O)N1C[C@@H](C)[C@](O)(C(C)C)C1	100.1%

SMILES	Percent Effect
COCC(=O)N1CCC2(CC(=O)N(c3cccc(F)c3)C2)C1 (configuration not stated)	-16.31%
CCn1nnnc1-c1cccc(NC(=O)CCOC(C)C)c1	1.671%
O=C(O)Cn1ccc(=O)c2cc(Cl)ccc21	96.7%
CN(C)CC1(O)CCCN(Cc2cnc(-c3ccco3)nc2)CC1 (configuration not stated)	2.959%
Cn1ccnc1C1c2nc[nH]c2CCN1Cc1cccnc1 (configuration not stated)	3.917%
CC(C)(C)NC(=O)NC(=O)COc1nc(C(C)(C)C)no1	-2.31%
O=C(O)C(F)(F)F.O=C(c1ccco1)N1C[C@@H]2CCN(c3cccnc3)C[C@@H]2C1	15.12%
CCC1CN(CC(=O)NCCC#N)CCO1 (configuration not stated)	-6.003%
CC(C)n1nc(Cn2cccc2)c2c1CN(Cc1ccoc1)C2.O=C(O)C(F)(F)F	-4.933%
CCCC(=O)NC1CCc2c(ccc(=O)n2Cc2csc(C)n2)C1.O=C(O)C(F)(F)F (configuration not stated)	92.99%
O=C(NCCCn1ccnc1)NCC(c1ccco1)N1CCCCC1 (configuration not stated)	152.2%
CCn1cc(CN(C)S(=O)(=O)c2ccc(Cl)cc2)cn1	-0.8604%
COc1cc(Cl)c(C)cc1-n1nnc(C(=O)O)c1-c1ccncc1	-11.88%
CCO[C@H]1CC[C@H]2[C@H]1OCCN2C(=O)c1nn(C)c2ccccc12	108.7%
CN(C)C(=O)CN1CCC2(CCCN(Cc3ccoc3)C2)C1=O (configuration not stated)	-23.42%
CC1CN(C)c2ccccc2CN1C(=O)c1cc[nH]c(=O)c1 (configuration not stated)	-17.5%
Cc1csc(N2CCN(CC(=O)Nc3cccnc3)CC2C)n1 (configuration not stated)	114.5%
NC(=O)C1(Cc2ccc(-c3ccccc3)cc2)CCCNC1 (configuration not stated)	155.7%
Cl.Cl.c1csc(N2[C@H](Cn3cncn3)C[C@@H]3CNCC[C@@H]32)n1	3.496%
CN(Cc1nc2ccsc2c(=O)[nH]1)CC1CCCCC1	-1.437%
O=C(NCC(F)(F)F)C1CCCN(Cc2ccno2)C1 (configuration not stated)	-13.93%
CN(CCCOc1ccccc1)Cc1nc2c(cnn2C)c(=O)[nH]1	105%
O=C(CC1CC1)N[C@@H]1CN(C(=O)c2cccs2)C[C@@H]2CCCO[C@@H]21	73.18%
COCCn1cc2c(n1)C(CNCc1ccco1)OCC2.O=C(O)C(F)(F)F.O=C(O)C(F)(F)F (configuration not stated)	3.436%
